Measured values: PubChem BioAssay (NCI)
The panel holds about 83,000 compounds, 20% with a hit somewhere; the sample as a whole holds those more often.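 Testing used 96-well plates and a 48-hour single-concentration exposure. Example: -40 means 40% of the starting cells died.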 The source made the active and inactive calls. Rule for the calls: active = growth percent below 10; inactive = the rest.

Columns and labels:
Experiment in all cases: NCI-60 one-dose screen, 48 h (100 = growth as untreated, 0 = no growth, -100 = all killed)
RPMI-8226 leukemia = conditions: 10 µM unless noted
OVCAR-8 ovarian = conditions: 10 µM unless noted
OVCAR-5 ovarian = conditions: 10 µM unless noted
OVCAR-4 ovarian = conditions: 10 µM unless noted
IGROV1 ovarian = conditions: 10 µM unless noted
OVCAR-3 ovarian = conditions: 10 µM unless noted
HS 578T breast = conditions: 10 µM unless noted
NCI/ADR-RES ovarian = conditions: 10 µM unless noted
T-47D breast = conditions: 10 µM unless noted
BT-549 breast = conditions: 10 µM unless noted
MDA-MB-435 melanoma = conditions: 10 µM unless noted
SW-620 colon = conditions: 10 µM unless noted
MCF7 breast = conditions: 10 µM
HCT-116 colon = conditions: 10 µM unless noted
HCC-2998 colon = conditions: 10 µM unless noted
KM12 colon = conditions: 10 µM unless noted

Measured: growth

Cn1cc(-c2ccc3ncc(-c4ccc(CC(=O)Nc5cc(C(C)(C)C)no5)cc4)nc3c2)cn1
inactive: RPMI-8226 leukemia 32.3% | OVCAR-8 ovarian 37% | OVCAR-5 ovarian 74.6% | OVCAR-4 ovarian 31.9% | IGROV1 ovarian 19.3% | OVCAR-3 ovarian 49.3% | HS 578T breast 25.9% | NCI/ADR-RES ovarian 43.7% | T-47D breast 25.5% | BT-549 breast 55.4% | MDA-MB-435 melanoma 28.8% | SW-620 colon 48.3% | MCF7 breast 30.2% | HCT-116 colon 24.4% | HCC-2998 colon 60.2%
active: KM12 colon 6.86%

Cc1sc2ncn(CC(=O)Nc3ccc(S(N)(=O)=O)cc3)c(=O)c2c1C
inactive: RPMI-8226 leukemia 106% | OVCAR-8 ovarian 96.5% | OVCAR-5 ovarian 99.2% | OVCAR-4 ovarian 108% | IGROV1 ovarian 102% | OVCAR-3 ovarian 108% | HS 578T breast 95.8% | NCI/ADR-RES ovarian 105% | T-47D breast 96.5% | BT-549 breast 97.7% | MDA-MB-435 melanoma 105% | SW-620 colon 100% | MCF7 breast 101% | HCT-116 colon 106% | HCC-2998 colon 113% | KM12 colon 102%

COc1ccc(/C=C2/SC(=O)N(CC(=O)N3CCN(c4cc5c(cc4F)c(=O)c(C(=O)O)cn5C4CC4)CC3)C2=O)cc1
inactive: RPMI-8226 leukemia 119% | OVCAR-8 ovarian 93.9% | OVCAR-5 ovarian 103% | OVCAR-4 ovarian 107% | IGROV1 ovarian 96% | OVCAR-3 ovarian 115% | HS 578T breast 99.9% | NCI/ADR-RES ovarian 99.4% | T-47D breast 104% | BT-549 breast 96.1% | MDA-MB-435 melanoma 102% | SW-620 colon 98.2% | MCF7 breast 96% | HCT-116 colon 100% | HCC-2998 colon 105% | KM12 colon 105%

COC(=O)/C(CCC=C(C)C)=C1\[C@@H](OC(C)=O)C[C@@]2(C)[C@H]1CC(=O)N[C@H]1[C@@]3(C)CCNC(=O)[C@@H](C)[C@@H]3CC[C@@]12C
inactive: RPMI-8226 leukemia 97.8% | OVCAR-8 ovarian 98.3% | OVCAR-5 ovarian 102% | OVCAR-4 ovarian 101% | IGROV1 ovarian 105% | OVCAR-3 ovarian 107% | HS 578T breast 97.1% | NCI/ADR-RES ovarian 106% | T-47D breast 88.9% | BT-549 breast 107% | MDA-MB-435 melanoma 105% | SW-620 colon 103% | MCF7 breast 93% | HCT-116 colon 101% | HCC-2998 colon 103% | KM12 colon 102%

COc1cccc2c(=O)c3c(sc12)c(NCCCNCCO)nc1ccccc13
active: SW-620 colon -73.9% | MCF7 breast -13.6%
inactive: RPMI-8226 leukemia 29.1% | OVCAR-8 ovarian 49.8% | OVCAR-5 ovarian 77.8% | OVCAR-4 ovarian 42.4% | IGROV1 ovarian 26.2% | OVCAR-3 ovarian 54.6% | HS 578T breast 35.9% | NCI/ADR-RES ovarian 60.6% | T-47D breast 72.1% | BT-549 breast 84.8% | MDA-MB-435 melanoma 15% | HCT-116 colon 31.5% | HCC-2998 colon 37.9% | KM12 colon 31.3%

CCCCN1CCN(c2ccc3nc(-c4ccc5nc(-c6ccc(C(F)(F)F)cc6)[nH]c5c4)[nH]c3c2)CC1
active: RPMI-8226 leukemia -35.3% | OVCAR-8 ovarian -40.5% | OVCAR-5 ovarian -89.2% | OVCAR-4 ovarian -84.2% | IGROV1 ovarian -82.3% | OVCAR-3 ovarian -96.7% | HS 578T breast -64.3% | T-47D breast -37.3% | BT-549 breast -53.2% | MDA-MB-435 melanoma -85.3% | SW-620 colon -76.9% | MCF7 breast -74.3% | HCT-116 colon -70.7% | HCC-2998 colon -84% | KM12 colon -88.3%
inactive: NCI/ADR-RES ovarian 54.8%

COC(=O)c1c2c(c(C)[n+]([O-])c1C)C(=O)C(NCc1ccc(Br)cc1)=CC2=O
inactive: RPMI-8226 leukemia 47.6% | OVCAR-5 ovarian 69.1% | HS 578T breast 82.4% | T-47D breast 20.5% | BT-549 breast 62.3% | HCC-2998 colon 14.4% | KM12 colon 15.2%
active: OVCAR-8 ovarian 4.52% | OVCAR-4 ovarian -27% | IGROV1 ovarian 5.51% | OVCAR-3 ovarian -21.5% | NCI/ADR-RES ovarian -3.23% | MDA-MB-435 melanoma -77.4% | SW-620 colon 5.24% | MCF7 breast -20.1% | HCT-116 colon 1.37%

O=C(/C=C/c1ccc(Cl)cc1)c1ccc(Nc2nc(NCCO)nc(Nc3ccc(Cl)cc3)n2)cc1
active: RPMI-8226 leukemia -3.49% | MCF7 breast -31.3% | HCT-116 colon -78.9%
inactive: OVCAR-8 ovarian 70.8% | OVCAR-5 ovarian 94.3% | OVCAR-4 ovarian 52.8% | IGROV1 ovarian 80.1% | OVCAR-3 ovarian 63.2% | HS 578T breast 77.2% | NCI/ADR-RES ovarian 84.6% | T-47D breast 36.1% | BT-549 breast 68% | MDA-MB-435 melanoma 62.2% | SW-620 colon 62.6% | HCC-2998 colon 20.2% | KM12 colon 18.7%

Clc1ccc(Oc2ccc(Nc3ncnc4onc(-c5ccccc5)c34)cc2)c(Cl)c1
inactive: RPMI-8226 leukemia 90.8% | OVCAR-8 ovarian 97.7% | OVCAR-5 ovarian 101% | OVCAR-4 ovarian 81.5% | IGROV1 ovarian 94.5% | OVCAR-3 ovarian 109% | HS 578T breast 99.5% | NCI/ADR-RES ovarian 96.8% | T-47D breast 83.5% | BT-549 breast 90.2% | MDA-MB-435 melanoma 103% | SW-620 colon 99.5% | MCF7 breast 80.6% | HCT-116 colon 85.4% | HCC-2998 colon 103% | KM12 colon 103%
